# Results taken from PubChem BioAssay AID1578 (Sanford-Burnham Center for Chemical Genomics, 2009).
# Screen size: about 290,000 compounds; about 3,000 (1%) were called active. The sample as a whole holds a higher share of actives than the screen did. Values without a mark were called inactive. Cut-off read from the data, not from the text of the source: active = inhibition mostly above about 36% (no sharp cut-off); inactive = mostly below about 34%.
# Test: inhibition of NOD1-driven NF-kB reporter – cell-based, luminescence, uHTS, primary screen (AID 1578);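 note: HEK-293T reporter cells stimulated with the NOD1 agonist gamma-tri-DAP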
# Settings: NOD1-driven NF-kB luciferase reporter cells, at 4 µM, hits give high values
row,Structure (SMILES),inhibition
1,Cc1cc2c(c(=O)n1Cc1cccnc1)C(c1cccs1)C(C#N)=C(N)O2 (stereo unspecified),7%
2,CC(=O)c1c(C)[nH]c(C(=O)Nc2ccccc2Cl)c1C,-16.6%
3,COc1nc(NC(C)(C)C)nc(Oc2ccc(=O)n(-c3ccccc3)n2)n1,-3.3%
4,OCC[C@@H]1C[C@H](O)[C@@H](O)[C@]2(Cc3ccccc3CO2)O1,15%
5,C/C(=N\NC(=O)c1nnn(-c2nonc2N)c1CSc1ccccc1)c1cccnc1,-4.5%
6,CCCN(Cc1cc2cc(C)ccc2[nH]c1=O)S(C)(=O)=O,-18%
7,O=C(CSc1nc2ccccc2n1-c1ccccc1)Nc1ncc(Cl)cc1Cl,48.8%
8,CN(c1ccc(C(=O)NCCC2=CCCCC2)cc1)S(C)(=O)=O,68.1% (active)
9,CCOC(=O)C1CCN(Cc2cc(C(C)C)c(O)c(C(C)C)c2)CC1,-13.9%
10,O=C(NCc1ccccc1OC(F)(F)F)C1CCC(=O)N(Cc2ccccn2)C1 (stereo unspecified),-8%
11,Cc1cc(C)cc(NC(=O)CSc2nc(CSc3ccc(Cl)cc3)cc(=O)[nH]2)c1,8.6%
12,O=C1/C(=C\c2ccccc2)CCc2c1[nH]c1ccccc21,-31.1%
13,CCCCN(C)C(=O)Cn1nc(-c2ccc(Cl)cc2)ccc1=O,-9.3%
14,N#Cc1cc2c(nc1SCc1cccnc1)CCCC2,-35.1%
15,O=[N+]([O-])c1ccc(C2Nc3cccc4cccc(c34)N2)cc1,25.1%
16,CC(C)Cc1ccc(CN2CCC(n3nccc3NC(=O)C3CCCC3)CC2)cc1,-7.7%
17,O=C1NC(=S)S/C1=C\c1ccc2ccccc2c1,5.2%
18,O=C1N/C(=N\N=C\c2cccnc2)SC1Cc1ccc(SC(F)F)cc1 (stereo unspecified),106% (active)
19,Cc1ccc(Sc2nnc(Cc3ccccc3)c3ccccc23)cc1,70% (active)
20,COc1ccc(NC(=O)C(NC(=O)c2ccc(=O)[nH]c2)c2ccccc2)cc1 (stereo unspecified),-7.3%
21,Cc1nnc(SCC(=O)NNC(=O)c2ccc(Br)cc2)n1C,-33.3%

row,Structure (SMILES),inhibition
1,Cn1cc(CNCc2ccc(OC(F)(F)F)cc2)c(-c2ccc3c(c2)OCCO3)n1,75.4% (active)
2,CN1CCc2c(sc(NC(=O)C3COc4ccccc4O3)c2C(N)=O)C1 (stereo unspecified),-27.9%
3,CCn1c(SCC(=O)N/N=C/c2ccccc2OCC(=O)O)nnc1-c1ccc(C)cc1,2.1%
4,CCC(=O)Nc1c2c(nn1-c1ccc(OC)cc1)CSC2,-5.8%
5,Cc1nc(NCc2ccco2)c2c(C)c(C)sc2n1,97.6% (active)
6,CC1CCCN(c2nc3ccccc3nc2C(C#N)S(=O)(=O)c2ccccc2)C1 (stereo unspecified),102% (active)
7,CCC(C)C(=O)Nc1cc(C(=O)OC)ccc1C(=O)OC (stereo unspecified),-11.8%
8,CCN(CC)S(=O)(=O)c1ccc(C(=O)Nc2cccc(C)c2)cc1,-4.2%
9,CCCCNC(=O)CCC(=O)Nc1ccc2nc(N3CCCCC3)cc(C)c2c1,-15.4%
10,CCCCOc1ccc(-c2ncc(C(=O)O)c(C)n2)cc1,-62%
11,Cc1noc(-c2ccc(Cl)cc2)c1C(=O)O/N=C(\N)c1ccc(C(C)(C)C)cc1,84% (active)
12,COc1ccc(CNC(=O)Cc2cn(C)c3ccccc23)c(OC)c1,-7.1%
13,Cc1cc(C)cc(C(=O)NCC(=O)NCc2ccc(S(N)(=O)=O)cc2)c1,-5.1%
14,CCOC(=O)C(CC)Sc1nnc2n1C(C)(C)Cc1ccccc1-2 (stereo unspecified),-5.8%
15,CCOc1ccc(Nc2ccnc3cc(Cl)ccc23)cc1,5.9%
16,O=C(CN(C(=O)CNS(=O)(=O)c1ccccc1)c1ccc2c(c1)OCCO2)NC1CCCCC1,-17.9%
17,Cc1ccc2nsnc2c1S(=O)(=O)Nc1ccccc1C(=O)O,-10.2%
18,CCOC(=O)/C(=C\c1ccc(OC(F)F)cc1)C1=Nn2c(nnc2-c2ccc(Cl)cc2)SC1,92.7% (active)
19,O=C(NN1CCOCC1)c1ccc(Cl)cc1[N+](=O)[O-],-11.4%
20,CCOC(=O)Cn1nnnc1CN(Cc1ccc(OC)cc1)Cc1cc2cc(C)cc(C)c2[nH]c1=O,-21.1%
21,CCCC(=O)NC(C)c1nc2ccccc2n1C (stereo unspecified),36.2% (active)

row,Structure (SMILES),inhibition
1,CCCCc1ccc(NC(=O)C(=O)NCCN2CCN(C(=O)c3ccc([N+](=O)[O-])cc3)CC2)cc1,0.1%
2,COc1cc(/C=C2/SC(=S)NC2=O)ccc1OS(=O)(=O)c1ccc(C)cc1,93.4% (active)
3,CCN(CC)c1ccc(N2C(=O)/C(=C\c3cccs3)SC2=S)cc1,-102%
4,COc1ccccc1C(=O)Nc1ccc2c(c1)CCCN2C(=O)c1cccs1,-18.3%
5,CC(=O)Nc1ccc(S(=O)(=O)NCc2nc(-c3ccccc3)no2)cc1,-7.6%
6,COc1ccc(S(=O)(=O)N(C)c2ccc(C(=O)Nc3c(C)n(C)n(-c4ccccc4)c3=O)cc2)cc1,-31.9%
7,Cc1ccc(C(=O)NCc2nnc(SCC(=O)NC(C)c3ccccc3)n2C)cc1 (stereo unspecified),-35.4%
8,CCc1ccc(NC(=O)C2CCN(S(=O)(=O)c3ccc4c(c3)NC(=O)C(C)S4)CC2)cc1 (stereo unspecified),30.4%
9,CCn1nc(C)cc1-c1nnc(Sc2ncc([N+](=O)[O-])s2)n1C,35.4% (active)
10,CCn1cc(C(=O)O)c(=O)c2cc(F)c(N3CCN(C(=S)NC(=O)c4ccccc4Br)CC3)cc21,-0.8%
11,CCOC(=O)c1cnn(-c2ccccc2)c1-n1cccc1C(=O)C(=O)Nc1ccccc1,-28.7%
12,COCCNC(=O)/C(C#N)=C/C=C/c1ccccc1,-4.8%
13,CCN(C(=O)/C=C/c1ccc(OC)cc1)C1CCCCC1,-18.8%
14,CCOC(=O)c1cnn(-c2nc3sc4c(c3c(=O)[nH]2)CCCC4)c1N,63.7% (active)
15,Cc1[nH]n(-c2ccccc2)c(=O)c1-c1ccc(Cl)cc1,-30.5%
16,Cc1ccc(/C(O)=C2\C(=O)C(=O)N(C)C2c2ccc(Br)cc2)cc1 (stereo unspecified),-22%
17,O=C(CN1CCCCC1)Nc1ccc(N2CCCCCC2)cc1,-21%
18,CCOC(=O)N1CCC(N(CCN(C)C)C(=S)Nc2cccc(Cl)c2)CC1,0.8%
19,CC(C)NC(=S)N1CCN(Cc2ccc3c(c2)OCO3)CC1,-10.8%
